Holding throughout (assay): DAPPL (digital affinity profiling via proximity ligation, sequencing); 10 mM Tris-HCl pH 7.5, 50 mM NaCl, 1 mM DTT, 4% glycerol, room temperature, 30 min; GST-TFs on glutathione beads, 16-mer random dsDNA library, 0.1% formaldehyde crosslink after washing; high values mean tight binding
What all share (conditions): protein: recombinant; tags: N-terminal GST; dsDNA, one strand shown

For test [1], the target named is T1, FLI1 (Homo sapiens, UniProt Q01543 1-452).
T1 sequence: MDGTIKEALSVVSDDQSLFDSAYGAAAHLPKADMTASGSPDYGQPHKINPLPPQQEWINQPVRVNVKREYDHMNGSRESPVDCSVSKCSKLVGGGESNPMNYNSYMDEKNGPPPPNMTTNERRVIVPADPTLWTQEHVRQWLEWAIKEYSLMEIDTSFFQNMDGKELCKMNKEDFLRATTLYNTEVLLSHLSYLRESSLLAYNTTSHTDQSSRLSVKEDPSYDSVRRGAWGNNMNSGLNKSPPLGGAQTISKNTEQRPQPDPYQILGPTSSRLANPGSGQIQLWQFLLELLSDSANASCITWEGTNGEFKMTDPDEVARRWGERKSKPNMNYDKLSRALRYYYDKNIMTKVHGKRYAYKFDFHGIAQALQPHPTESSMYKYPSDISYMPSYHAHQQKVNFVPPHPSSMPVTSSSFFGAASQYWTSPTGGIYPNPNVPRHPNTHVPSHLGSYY
Put shortly:
(§1)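 After expression in yeast as GST fusions, human transcription factors were bound to glutathione beads, DNA-barcoded and mixed with a tag-only sample. The pools were incubated with 200 nmole of a 16-mer random double-stranded DNA library in Tris/NaCl/DTT/glycerol buffer (30 min, room temperature), washed and crosslinked with 0.1% formaldehyde. Proximity ligation with BsaI/T4 ligase ran for 1 h at 37 °C, before PCR amplification and sequencing on an Illumina NextSeq500. Binding signal is a hexamer's read frequency for a factor divided by its frequency for the tag-only sample.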

For test [2], the target named is T2, ELK1 (Homo sapiens, UniProt P19419 1-428).
T2 sequence: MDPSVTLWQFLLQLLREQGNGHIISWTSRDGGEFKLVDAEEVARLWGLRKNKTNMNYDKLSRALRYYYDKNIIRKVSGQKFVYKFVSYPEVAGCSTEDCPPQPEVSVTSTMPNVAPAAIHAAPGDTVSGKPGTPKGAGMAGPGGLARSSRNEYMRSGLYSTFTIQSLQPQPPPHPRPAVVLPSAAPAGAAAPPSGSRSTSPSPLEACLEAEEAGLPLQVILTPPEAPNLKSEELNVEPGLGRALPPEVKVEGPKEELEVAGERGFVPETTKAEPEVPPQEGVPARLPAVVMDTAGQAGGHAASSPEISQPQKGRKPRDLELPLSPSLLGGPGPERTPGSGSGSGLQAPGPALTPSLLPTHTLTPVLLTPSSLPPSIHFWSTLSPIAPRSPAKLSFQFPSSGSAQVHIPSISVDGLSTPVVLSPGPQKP
Put shortly:
as §1

Test [3] deals with T3, GABPA (Homo sapiens, UniProt Q06546 1-454).
T3 sequence: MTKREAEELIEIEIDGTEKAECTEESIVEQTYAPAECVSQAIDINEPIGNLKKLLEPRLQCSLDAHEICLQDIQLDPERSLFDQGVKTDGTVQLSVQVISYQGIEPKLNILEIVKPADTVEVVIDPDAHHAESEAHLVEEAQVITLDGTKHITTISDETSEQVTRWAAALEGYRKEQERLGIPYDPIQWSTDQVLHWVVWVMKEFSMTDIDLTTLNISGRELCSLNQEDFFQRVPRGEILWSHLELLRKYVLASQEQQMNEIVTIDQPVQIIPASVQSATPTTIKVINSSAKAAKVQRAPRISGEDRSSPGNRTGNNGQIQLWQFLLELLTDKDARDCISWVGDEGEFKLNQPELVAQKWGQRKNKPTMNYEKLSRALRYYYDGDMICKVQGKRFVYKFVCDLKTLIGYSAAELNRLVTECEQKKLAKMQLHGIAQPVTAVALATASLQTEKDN
Put shortly: as §1

Test [4] deals with T4, ERG (Homo sapiens, UniProt P11308 1-479).
T4 sequence: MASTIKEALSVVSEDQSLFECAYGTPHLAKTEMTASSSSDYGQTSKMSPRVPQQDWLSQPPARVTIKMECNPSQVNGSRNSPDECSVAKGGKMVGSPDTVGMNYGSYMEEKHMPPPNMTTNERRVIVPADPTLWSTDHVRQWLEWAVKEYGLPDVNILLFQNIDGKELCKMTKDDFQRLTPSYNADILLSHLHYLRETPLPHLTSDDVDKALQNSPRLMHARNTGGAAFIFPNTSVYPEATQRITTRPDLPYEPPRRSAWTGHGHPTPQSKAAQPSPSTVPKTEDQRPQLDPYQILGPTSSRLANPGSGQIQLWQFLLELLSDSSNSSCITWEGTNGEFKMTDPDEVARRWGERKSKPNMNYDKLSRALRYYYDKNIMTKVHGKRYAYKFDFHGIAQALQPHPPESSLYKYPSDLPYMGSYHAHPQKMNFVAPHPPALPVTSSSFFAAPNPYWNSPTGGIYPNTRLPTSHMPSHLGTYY
An outline of the steps:
as §1

In test [5] the target is ELF1 (Homo sapiens, UniProt P32519 1-619). Put shortly: as §1
The target in test [6] is T5, EHF (Homo sapiens, UniProt Q9NZC4 1-300).
T5 sequence: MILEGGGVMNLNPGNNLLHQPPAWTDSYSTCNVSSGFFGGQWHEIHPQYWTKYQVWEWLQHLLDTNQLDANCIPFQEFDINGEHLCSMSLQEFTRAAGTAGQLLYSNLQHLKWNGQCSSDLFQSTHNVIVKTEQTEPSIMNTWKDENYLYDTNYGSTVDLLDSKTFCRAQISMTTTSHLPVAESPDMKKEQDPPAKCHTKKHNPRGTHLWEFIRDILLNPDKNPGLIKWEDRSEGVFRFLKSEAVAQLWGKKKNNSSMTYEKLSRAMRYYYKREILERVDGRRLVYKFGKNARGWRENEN
Put shortly: as §1

Test [7] concerns the target SPI1 (Homo sapiens, UniProt P17947 1-270). An outline of the steps: as §1
In test [8] the target is T6, ELK3 (Homo sapiens, UniProt P41970 1-407).
T6 sequence: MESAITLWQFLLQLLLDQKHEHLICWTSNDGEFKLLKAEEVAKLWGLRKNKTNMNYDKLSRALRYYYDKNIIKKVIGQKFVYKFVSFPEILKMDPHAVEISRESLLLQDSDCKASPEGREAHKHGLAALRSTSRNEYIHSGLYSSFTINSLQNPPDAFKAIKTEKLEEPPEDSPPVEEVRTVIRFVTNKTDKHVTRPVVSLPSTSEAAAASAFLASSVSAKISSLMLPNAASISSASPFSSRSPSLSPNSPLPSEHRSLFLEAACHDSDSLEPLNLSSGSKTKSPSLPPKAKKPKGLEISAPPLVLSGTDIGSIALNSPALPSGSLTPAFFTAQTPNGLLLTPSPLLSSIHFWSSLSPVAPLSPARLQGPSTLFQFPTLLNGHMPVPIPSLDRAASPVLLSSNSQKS
An outline of the steps:
as §1

Test [9] has as its target SPIB (Homo sapiens, UniProt Q01892 1-262). Put shortly:
as §1

Results on 9 sequences are retold here after publication PMC7862700, “An all-to-all approach to the identification of sequence-specific readers for epigenetic DNA modifications on cytosine”.

Sequence of ELF1 (P32519 whole entry): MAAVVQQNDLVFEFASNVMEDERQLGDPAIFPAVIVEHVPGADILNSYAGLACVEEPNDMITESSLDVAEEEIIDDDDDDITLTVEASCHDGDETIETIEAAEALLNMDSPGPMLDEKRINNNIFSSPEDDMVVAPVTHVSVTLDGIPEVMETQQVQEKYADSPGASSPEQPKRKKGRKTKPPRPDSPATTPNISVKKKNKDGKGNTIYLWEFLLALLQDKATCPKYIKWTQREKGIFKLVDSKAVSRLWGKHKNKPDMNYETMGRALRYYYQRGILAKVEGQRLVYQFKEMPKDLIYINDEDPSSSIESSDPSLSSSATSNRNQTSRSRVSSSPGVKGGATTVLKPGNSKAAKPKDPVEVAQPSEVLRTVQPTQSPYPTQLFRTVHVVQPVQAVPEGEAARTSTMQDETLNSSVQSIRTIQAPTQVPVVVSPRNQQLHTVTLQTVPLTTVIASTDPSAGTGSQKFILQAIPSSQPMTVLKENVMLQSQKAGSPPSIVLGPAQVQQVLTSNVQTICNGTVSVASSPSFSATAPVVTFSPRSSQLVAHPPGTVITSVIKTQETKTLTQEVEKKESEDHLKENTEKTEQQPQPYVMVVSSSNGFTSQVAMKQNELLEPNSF
Sequence of SPIB (Q01892 whole entry): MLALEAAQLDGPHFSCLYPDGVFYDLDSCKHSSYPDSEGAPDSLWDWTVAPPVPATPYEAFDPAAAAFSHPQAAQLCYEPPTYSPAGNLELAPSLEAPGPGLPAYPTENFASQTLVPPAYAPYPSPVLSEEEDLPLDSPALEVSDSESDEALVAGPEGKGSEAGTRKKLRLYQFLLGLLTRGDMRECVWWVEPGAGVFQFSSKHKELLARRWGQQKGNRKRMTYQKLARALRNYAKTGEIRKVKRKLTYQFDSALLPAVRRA

As for CACGAA, the binding signal in [1] was 1.05 fold enrichment (6-mer frequency, TF over GST control); in test [2], 1.15 fold enrichment (6-mer frequency, TF over GST control); in [3], 1.19 fold enrichment (6-mer frequency, TF over GST control); in [4] it was 1.1 fold enrichment (6-mer frequency, TF over GST control); in test [5], 1.11 fold enrichment (6-mer frequency, TF over GST control); in test [6] it was 1.07 fold enrichment (6-mer frequency, TF over GST control). The binding signal is 1.06 fold enrichment (6-mer frequency, TF over GST control) in test [7] and 1.03 fold enrichment (6-mer frequency, TF over GST control) in test [8].

TGCCGA: the binding signal was 1.07 fold enrichment (6-mer frequency, TF over GST control) in test [1]; 1.25 fold enrichment (6-mer frequency, TF over GST control) in [2]; 1.21 fold enrichment (6-mer frequency, TF over GST control) in [3]; 1.1 fold enrichment (6-mer frequency, TF over GST control) in test [4]; 1.03 fold enrichment (6-mer frequency, TF over GST control) in [5]; 1.24 fold enrichment (6-mer frequency, TF over GST control) in test [6]. The binding signal in test [7] was 1.2 fold enrichment (6-mer frequency, TF over GST control); in test [9] it was 1.18 fold enrichment (6-mer frequency, TF over GST control); in test [8], 1.1 fold enrichment (6-mer frequency, TF over GST control).

In the case of ACTACA, the binding signal in test [1] is 1.32 fold enrichment (6-mer frequency, TF over GST control); in test [2] it was 1.21 fold enrichment (6-mer frequency, TF over GST control); in test [3], 1.32 fold enrichment (6-mer frequency, TF over GST control); in test [4] it was 1.16 fold enrichment (6-mer frequency, TF over GST control); in test [5], 1.19 fold enrichment (6-mer frequency, TF over GST control); in [6], 1.15 fold enrichment (6-mer frequency, TF over GST control). The binding signal is 1.13 fold enrichment (6-mer frequency, TF over GST control) in [7]; 1.28 fold enrichment (6-mer frequency, TF over GST control) in test [9]; 1.11 fold enrichment (6-mer frequency, TF over GST control) in [8].

With AAGCAA, the binding signal was 1.03 fold enrichment (6-mer frequency, TF over GST control) in [1]; 1.08 fold enrichment (6-mer frequency, TF over GST control) in test [2]; 1.07 fold enrichment (6-mer frequency, TF over GST control) in test [3]; 1.02 fold enrichment (6-mer frequency, TF over GST control) in test [4]; 1.06 fold enrichment (6-mer frequency, TF over GST control) in test [5]; 1.02 fold enrichment (6-mer frequency, TF over GST control) in test [6]. Besides, the binding signal in [9] is 1.02 fold enrichment (6-mer frequency, TF over GST control).

Consider CAAGAA, for which the binding signal in [1] was 1.03 fold enrichment (6-mer frequency, TF over GST control); in test [2], 1.11 fold enrichment (6-mer frequency, TF over GST control); in test [3], 1.02 fold enrichment (6-mer frequency, TF over GST control); in test [4], 1.11 fold enrichment (6-mer frequency, TF over GST control); in test [5], 1.03 fold enrichment (6-mer frequency, TF over GST control); in [6], 1.04 fold enrichment (6-mer frequency, TF over GST control). Moreover, the binding signal in test [7] is 1.06 fold enrichment (6-mer frequency, TF over GST control); in test [8] it was 1.06 fold enrichment (6-mer frequency, TF over GST control).

Take ACGTAA: the binding signal in [1] was 1.07 fold enrichment (6-mer frequency, TF over GST control); in [2] it was 1.2 fold enrichment (6-mer frequency, TF over GST control); in test [3], 1.17 fold enrichment (6-mer frequency, TF over GST control); in test [4] it was 1.03 fold enrichment (6-mer frequency, TF over GST control); in test [5], 1.07 fold enrichment (6-mer frequency, TF over GST control); in test [6] it was 1.04 fold enrichment (6-mer frequency, TF over GST control). Besides, the binding signal in test [7] was 1.05 fold enrichment (6-mer frequency, TF over GST control); in [8], 1.15 fold enrichment (6-mer frequency, TF over GST control).

With GCCCCC, the binding signal in test [1] is 1.06 fold enrichment (6-mer frequency, TF over GST control); in test [2] it was 1.02 fold enrichment (6-mer frequency, TF over GST control); in test [3], 1.15 fold enrichment (6-mer frequency, TF over GST control); in [4], 1.03 fold enrichment (6-mer frequency, TF over GST control); in [5], 1.15 fold enrichment (6-mer frequency, TF over GST control); in test [6] it was 1.13 fold enrichment (6-mer frequency, TF over GST control). The binding signal in test [7] is 1.12 fold enrichment (6-mer frequency, TF over GST control); in test [8], 1.06 fold enrichment (6-mer frequency, TF over GST control).

For TTACTG, the binding signal was 1.11 fold enrichment (6-mer frequency, TF over GST control) in [1]; 1.12 fold enrichment (6-mer frequency, TF over GST control) in test [2]; 1.08 fold enrichment (6-mer frequency, TF over GST control) in [3]; 1.14 fold enrichment (6-mer frequency, TF over GST control) in test [4]; 1.09 fold enrichment (6-mer frequency, TF over GST control) in test [5]; 1.18 fold enrichment (6-mer frequency, TF over GST control) in test [6]. The binding signal is 1.05 fold enrichment (6-mer frequency, TF over GST control) in test [7] and 1.03 fold enrichment (6-mer frequency, TF over GST control) in test [8].

For the sequence GAAGTT, the binding signal was 1.76 fold enrichment (6-mer frequency, TF over GST control) in [1]; 1.66 fold enrichment (6-mer frequency, TF over GST control) in test [2]; 1.63 fold enrichment (6-mer frequency, TF over GST control) in test [3]; 1.77 fold enrichment (6-mer frequency, TF over GST control) in test [4]; 1.61 fold enrichment (6-mer frequency, TF over GST control) in test [5]; 1.72 fold enrichment (6-mer frequency, TF over GST control) in test [6]. The binding signal was 2.02 fold enrichment (6-mer frequency, TF over GST control) in test [7]; 1.72 fold enrichment (6-mer frequency, TF over GST control) in test [9]; 1.62 fold enrichment (6-mer frequency, TF over GST control) in test [8].
